Experimental findings from PubChem BioAssay are described below.

Activity calls are given as the source filed them. Unless noted, the rule behind the calls is not given here.

The test system of experiment [1] is Wnt5a (protein binding on small-molecule microarray). Kind of experiment: Wnt5a binders on small-molecule microarray, primary screen, biophysical, 635/667 nm fluorescence (AID 1142).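 Note: fluorescence read at 667 nm with signal to noise per printed feature.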 The conditions noted are these: 635 nm fluorescence, higher = more signal.
Experiment [2] can be described thus: cell viability in Huh7 cells, primary screen, cytotoxicity control for HCV replication inhibitor project, CellTiter-Glo luminescence, basal, 48 h (AID 1143).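 Note: Huh7 hepatoma cells carrying a hepatitis C replication reporter with no stimulus; test concentration not given here.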 To be noted: Huh7 HCV replicon, higher = more signal, called active from +8 up or from −8 down.
Experiment [3] in a line: P. aeruginosa biofilm formation inhibitors, primary screen, PAO1 strain, BacTiter-Glo luminescence, LB-PBS (AID 1144). To be noted: 12 h, higher = more signal.
A short description of experiment [4]: CREB reporter modulators without forskolin, primary screen, cell-based, PC12, CRE-LacZ reporter, unstimulated (AID 1145). The conditions noted are these: no forskolin, luminescence, 4.5 h, higher = more signal, called active from +8 up or from −8 down.
A short description of experiment [5]: CREB reporter modulators under forskolin, primary screen, cell-based, PC12, CRE-LacZ reporter, forskolin-stimulated (AID 1146).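 Note: PC12 cells with 6xCRE LacZ reporter stimulated by forskolin 10 µM; beta-galactosidase reporter signal reflecting CREB driven transcription.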 The conditions noted are these: luminescence, 4.5 h, higher = more signal, called active from +8 up or from −8 down.
Experiment [6] addresses Streptavidin (Streptomyces avidinii) (UniProt P22629). Kind of experiment: streptavidin binders on small-molecule microarray, primary screen, artefact control for SMM compound annotation, biophysical, 635/667 nm fluorescence (AID 1147).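 Note: signal reflects streptavidin binding to arrayed compounds as a control protein.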 The conditions noted are these: streptavidin binding, higher = more signal.
Experiment [7] can be described thus: small-molecule binders of probe aInhba, primary screen, biochemical, small-molecule microarray, 635/667 nm fluorescence (AID 1148).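 Note: score merges 667nm spot fluorescence with signal-to-noise for antibody binding to printed compounds.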 The conditions noted are these: higher = more signal.
Experiment [8] deals with Torsin-1A (Homo sapiens) (UniProt O14656). As to the kind of experiment: torsin A binders from cell lysate, primary screen, small-molecule microarray, wild-type, 635/667 nm (AID 1149). To be noted: COS7 hTOR1A-WT lysate, 635 nm fluorescence, higher = more signal.
The target is the same in experiment [9]. As to the kind of experiment: small-molecule binders of mutant TOR1A in lysate, primary screen, cell lysate, small-molecule microarray, COS7 lysate, 635/667 nm fluorescence (AID 1150).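 Note: score pools 667 nm emission and signal to noise measuring lysate protein binding.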 The conditions noted are these: COS7 hTOR1A mutant lysate, 635 nm fluorescence, higher = more signal.
Experiment [10] deals with Sonic hedgehog protein (Shh). Kind of experiment: small-molecule binders of Shh protein, primary screen, biochemical, small-molecule microarray, 635/667 nm fluorescence (AID 1151).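 Note: Shh protein binding to compounds spotted on small-molecule microarray slides; score combines spot fluorescence intensity with signal-to-noise across triplicate slides.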 The conditions noted are these: small-molecule microarray binding, 635 nm fluorescence; higher = more signal.

Chain of Torsin-1A (Homo sapiens) (O14656 whole entry, looked up): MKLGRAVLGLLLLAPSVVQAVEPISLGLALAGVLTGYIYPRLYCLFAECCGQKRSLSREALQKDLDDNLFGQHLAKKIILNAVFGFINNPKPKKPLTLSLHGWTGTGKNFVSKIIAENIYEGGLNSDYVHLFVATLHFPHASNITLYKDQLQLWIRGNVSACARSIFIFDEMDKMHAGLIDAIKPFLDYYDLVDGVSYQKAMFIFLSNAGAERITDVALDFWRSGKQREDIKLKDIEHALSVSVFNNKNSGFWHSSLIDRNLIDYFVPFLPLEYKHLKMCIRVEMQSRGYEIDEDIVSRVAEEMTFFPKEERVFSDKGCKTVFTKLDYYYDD
Chain of Streptavidin (Streptomyces avidinii) (P22629 whole entry, looked up): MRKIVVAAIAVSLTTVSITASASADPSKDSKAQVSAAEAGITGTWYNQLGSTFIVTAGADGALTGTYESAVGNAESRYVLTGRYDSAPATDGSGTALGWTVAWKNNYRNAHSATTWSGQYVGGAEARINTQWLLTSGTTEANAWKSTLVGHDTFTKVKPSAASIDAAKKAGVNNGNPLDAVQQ

Regarding `COC(=O)[C@@]1(Cc2ccccc2N=[N+]=[N-])N=C(c2ccc(OCCCO)cc2)O[C@H]1c1ccccc1CN=[N+]=[N-]`, the composite z-score in experiment [1] is 0.171; in experiment [6], -0.46; in [7], -0.0102; with Torsin-1A (Homo sapiens) [8] it was -0.181; with Torsin-1A (Homo sapiens) [9], -0.303; in experiment [10], 0.144. The z-score in experiment [2] was -5.31 (inactive); in experiment [3] it was 1.18 (inactive); in [4], 3.33 (inactive); in [5] it was -0.412 (inactive).
With `COC(=O)[C@@]1(Cc2ccc(OC)cc2)[C@H]2c3cc(C(=O)N(C)C)n(CCc4ccc(OC)c(Br)c4)c3C[C@H]2CN1C(=O)c1ccccc1`, the composite z-score is 0.839 in experiment [1]; 1.95 in [6]; 0.993 in experiment [7]; -0.242 in the experiment with Torsin-1A (Homo sapiens) [8]; 0.733 with Torsin-1A (Homo sapiens) [9]; 0.116 in experiment [10]. The z-score in experiment [2] is -3.88 (inactive); in experiment [3], 0.28 (inactive); in experiment [4], 0.39 (inactive); in experiment [5], 0.0318 (inactive).
`CN1C(=O)C2C=CC(C(O)c3ccc(N(C)C)cc3)N(Nc3ccc([N+](=O)[O-])cc3[N+](=O)[O-])C2C1=O` (stereo not given): the composite z-score in experiment [1] turned out to be 0.0988; in experiment [6] it was 1.51; in [7] it was 0.529; with Torsin-1A (Homo sapiens) [8] it was 0.977; with Torsin-1A (Homo sapiens) [9], 1.56; in [10] it was 0.262. The z-score in experiment [2] is 0.891 (inactive); in [3], -0.202 (inactive); in [4], 1.03 (inactive); in experiment [5] it was 0.0229 (inactive).
As to `COC(=O)[C@@]1(Cc2ccc(OC)cc2)[C@H]2c3cc(C(=O)N(C)C)n(Cc4ccc(C)c(F)c4F)c3C[C@H]2CN1C(=O)c1ccccc1`, the composite z-score in [1] was 0.109; in experiment [6], 0.569; in experiment [7], 0.0179; with Torsin-1A (Homo sapiens) [8], -0.124; with Torsin-1A (Homo sapiens) [9], -0.0724; in experiment [10], -1.09. Moreover, the z-score was -1.49 (inactive) in experiment [2], -0.763 (inactive) in experiment [3], 1.53 (inactive) in experiment [4] and 1.24 (inactive) in experiment [5].
Regarding `O=C1O[C@H](c2ccccc2)[C@H](c2ccccc2)N2[C@H]1[C@@H](C(=O)NC[C@H](O)c1ccccc1)[C@]1(C(=O)Nc3ccc(C#CC4=CCCCC4)cc31)[C@H]2c1ccc(OCCO)cc1`, the composite z-score in experiment [1] is 0.271; in experiment [6], 0.635; in [7] it was -0.0695; with Torsin-1A (Homo sapiens) [8] it was 0.257; in the experiment with Torsin-1A (Homo sapiens) [9], 0.705; in [10], 1.11. Further, the z-score in experiment [2] is -4.66 (inactive); in [3], -0.625 (inactive); in experiment [4] it was 0.0653 (inactive); in [5] it was -0.337 (inactive).
Take `COC(=O)Cn1c(C(=O)N2CCCC2)cc2c1C[C@H]1CN(C(=O)c3ccccc3)[C@@](Cc3ccccc3)(C(=O)OC)[C@@H]21`: the composite z-score in experiment [1] is -0.0963; in experiment [6], 0.344; in experiment [7], 0.158; in the experiment with Torsin-1A (Homo sapiens) [8], -0.531; with Torsin-1A (Homo sapiens) [9], -0.0683; in [10], -1.04. Moreover, the z-score in [2] was -0.259 (inactive); in experiment [3], -0.195 (inactive); in [4], -0.572 (inactive); in experiment [5], -0.402 (inactive).
In the case of `CCCN1C(=O)[C@@]2(CCS(=O)(=O)c3ccccc3)N=C(c3ccc(OCCCO)cc3)O[C@H]2c2ccccc21`, the composite z-score in [1] is 0.286; in [6] it was -0.0174; in [7] it was 0.0528; with Torsin-1A (Homo sapiens) [8] it was 0.069; with Torsin-1A (Homo sapiens) [9] it was 0.655; in experiment [10], 1.58. Moreover, the z-score is -4.26 (inactive) in experiment [2], -1.6 (inactive) in [3], 0.997 (inactive) in experiment [4] and -1.61 (inactive) in experiment [5].
As to `O=C1c2ccccc2[C@@]2(Cc3ccccc3N(CC(F)(F)F)C2=O)[C@H](c2ccc(CO)cc2)N1C1CCCCC1`, the composite z-score in experiment [1] is 0.327; in experiment [6], -0.256; in [7] it was 0.207; in the experiment with Torsin-1A (Homo sapiens) [8], 0.17; in the experiment with Torsin-1A (Homo sapiens) [9], -0.309; in [10], 0.522. In addition, the z-score in experiment [2] was -0.323 (inactive); in experiment [3], 0.00188 (inactive); in experiment [4], -0.168 (inactive); in experiment [5] it was -0.838 (inactive).
Turning to `CC[C@@H]1C=C(C(=O)O)[C@H](c2ccccc2)N1S(=O)(=O)c1ccc([N+](=O)[O-])cc1`, the composite z-score in [1] was -0.0781; in experiment [6], 0.698; in experiment [7] it was -0.128; with Torsin-1A (Homo sapiens) [8], 0.802; with Torsin-1A (Homo sapiens) [9], 0.717; in experiment [10], -0.335. The z-score in [2] was -0.979 (inactive); in [3], -0.667 (inactive); in [4], -0.873 (inactive); in experiment [5] it was 0.403 (inactive).
With `CC(C)C[C@@H]1NC(=O)[C@H]2C[C@@H](C(=O)NCCCCCC[N+](C)(C)C)[C@@H](c3ccc(O)cc3)N2C1=O`, the composite z-score is -0.266 in experiment [1]; -0.308 in experiment [6]; -0.0719 in [7]; 0.87 with Torsin-1A (Homo sapiens) [8]; 0.951 in the experiment with Torsin-1A (Homo sapiens) [9]; 1.7 in [10]. Moreover, the z-score in experiment [2] was -0.0365 (inactive); in experiment [3] it was -0.337 (inactive); in experiment [4], -0.122 (inactive); in experiment [5], -0.281 (inactive).
Regarding `O=C(NCC(F)(F)F)[C@@H]1c2ccccc2C(=O)N(Cc2ccccc2Cl)[C@H]1c1ccc(CO)cc1`, the composite z-score in experiment [1] was -0.234; in experiment [6], -1.38; in experiment [7], -0.176; with Torsin-1A (Homo sapiens) [8] it was -0.495; with Torsin-1A (Homo sapiens) [9] it was 0.986; in experiment [10], -0.59. Moreover, the z-score is 0.197 (inactive) in experiment [2], 0.072 (inactive) in experiment [3], 0.414 (inactive) in experiment [4] and -0.65 (inactive) in experiment [5].
Consider `Cc1ccc(S[C@]2(C(=O)NCCCN(C)C)CC(=O)N(Cc3ccccc3)[C@@H]2c2ccc(CO)cc2I)cc1`, for which the composite z-score in [1] is -0.278; in [6] it was -0.0112; in experiment [7] it was -0.0645; with Torsin-1A (Homo sapiens) [8], -1.84; with Torsin-1A (Homo sapiens) [9], -1.08; in [10], -0.824. Besides, the z-score in [2] was -2.97 (inactive); in experiment [3], 0.831 (inactive); in experiment [4], 0.531 (inactive); in experiment [5], 2.84 (inactive).
`C#C[C@H](O[Si](C#Cc1ccccc1)(C(C)C)C(C)C)c1ccccc1`: the composite z-score in experiment [1] was -0.0449; in experiment [6] it was -0.636; in experiment [7], -0.242; with Torsin-1A (Homo sapiens) [8] it was -0.234; in the experiment with Torsin-1A (Homo sapiens) [9], -0.543; in experiment [10], -0.154. Besides, the z-score was -1.33 (inactive) in experiment [2], -0.368 (inactive) in experiment [3], -0.258 (inactive) in experiment [4] and 6.27 (inactive) in experiment [5].
Consider `COC(=O)[C@@]1(Cc2ccccc2CN=[N+]=[N-])N=C(c2ccc(OCCCO)cc2)O[C@H]1c1ccccc1N=[N+]=[N-]`, for which the composite z-score was 0.54 in [1]; -0.104 in [6]; -0.0645 in experiment [7]; -1.42 in the experiment with Torsin-1A (Homo sapiens) [8]; -0.855 with Torsin-1A (Homo sapiens) [9]; 1.77 in [10]. Also, the z-score was -3.9 (inactive) in [2], -0.174 (inactive) in [3], 2.28 (inactive) in experiment [4] and -0.505 (inactive) in [5].
